# Screening data deposited in PubChem by National Center for Advancing Translational Sciences (NCATS).
# D2 antag = antagonists of human D2 dopamine receptor | inhibition, % at 10 µM | hit rate 2% among 340,000 | AID 485344 | HEK293 TREx D2 cells, calcium flux, dopamine EC80 | P14416; in the data active means inhibition above about 30%; inactive means below that, where a call was filed; further: 0% is about no effect
# Target sequence (P14416 whole entry, looked up): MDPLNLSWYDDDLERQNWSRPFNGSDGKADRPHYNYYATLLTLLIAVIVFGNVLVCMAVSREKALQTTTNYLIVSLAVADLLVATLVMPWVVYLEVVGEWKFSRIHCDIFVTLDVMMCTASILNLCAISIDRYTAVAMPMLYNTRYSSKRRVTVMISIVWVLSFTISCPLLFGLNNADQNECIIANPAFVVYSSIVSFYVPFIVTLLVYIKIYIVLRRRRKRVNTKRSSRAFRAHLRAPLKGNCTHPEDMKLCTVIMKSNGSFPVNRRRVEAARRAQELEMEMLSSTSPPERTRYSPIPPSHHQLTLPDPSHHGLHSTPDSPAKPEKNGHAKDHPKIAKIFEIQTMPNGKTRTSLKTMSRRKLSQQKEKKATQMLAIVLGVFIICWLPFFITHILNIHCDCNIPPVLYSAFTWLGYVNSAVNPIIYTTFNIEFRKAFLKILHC
#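 Antagonism is scored as inhibition of an EC80 dopamine-evoked calcium signal in a force-coupled, tetracycline-inducible HEK293 T-REx D2 line, with compound present 180 s before agonist.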
# D2 PAM-1 = positively modulates the human D2 dopamine receptor allosterically; HEK293 T-REx D2, calcium flux, EC20 dopamine potentiation; potentiation, % at 10 µM; P14416; hit rate 0.34% among 340,000;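 active means potentiation over 3 SD above the plate norm, cut at about 30% in these data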; further: 0% is about no effect
#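 Tetracycline-induced Hek293 Trex D2 cells, force-coupled to calcium, loaded with no-wash calcium dye. Compound added with 180 s kinetic read for agonism, then EC20 dopamine and a further 180 s read for potentiation.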
# D2 PAM-2 = positive allosteric modulators of human D2 dopamine receptor; hit rate 0.23% among 360,000; DiscoveRx D2 beta-arrestin cells, luminescence, 90 min; 100% = 57 uM dopamine signal; P14416; potentiation, % (test concentration not listed); in the data active means potentiation above about 50%; inconclusive means mostly about 30% to 49%
#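 PathHunter D2 cells, attached overnight at 37 deg C, received compound in DMSO plus dopamine at EC20 (50 nM final) for 90 min at 37 deg C. Beta-arrestin recruitment was read as luminescence after 1 h with detection reagent at ambient temperature.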
# D2 ag-1 = human D2 receptor agonism in beta-arrestin assay. DiscoveRx PathHunter D2 beta-arrestin, luminescence, 90 min; 100% = 57 uM dopamine signal. activation, % (concentration not given with the values). hit rate 0.084% among 360,000. AID 624465; in the data active means activation above about 40%; inconclusive means between about 15% and that limit
#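 DiscoveRx PathHunter D2 beta-arrestin cells (2,100/well) attached overnight, then compound-stimulated 90 min at 37 C in HBSS/10 mM HEPES/0.1% Tween-20 buffer; beta-galactosidase complementation read by luminescence after 1 h at ambient temperature. Dopamine 57 uM final (EC100) as control.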
# D2 ag-2 = D2 dopamine receptor (human) agonism; P14416; HEK293 T-REx D2 cells, calcium flux agonist mode; activation, % at 2 µM; hit rate 0.53% among 340,000; AID 485358;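 active means activation over 3 SD above normal in the single-dose calcium agonist read, cut at about 30% in these data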; further: 0% is about no effect
#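 HEK293 Trex D2 cells, tetracycline-induced, o/n 30 C 5% CO2; no-wash Ca dye, RT 30–90 min; 10-cycle baseline, 23 nl cpd added, kinetic Ca read 180 s; agonist hits = positive Ca response.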
# D3 ag = activates human D3 dopamine receptor beta-arrestin recruitment; DiscoveRx D3 beta-arrestin cells, luminescence, 90 min; Potency, µM (doses to about 76.9 µM), without a hit: at the top dose activation, most hits filed as activators; AID 720506; shares compounds with D2 ag-2; hit rate 4% among 2,300;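 further: potency means the concentration at half of the fitted maximal effect; 100% = dopamine control response; nearly all actives have a fitted effect of over 70% in size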
# D2 ag-3 = counter-screen for D3 agonists: human D2 dopamine receptor agonism | shares compounds with D2 ag-2 | DiscoveRx PathHunter D2 beta-arrestin, luminescence, 90 min; response scale: percent relative to full dopamine signal | Potency, µM (doses to about 76.9 µM), for the others: at the highest dose activation, hits mostly activators | hit rate 5.9% among 2,300 | AID 720507; further: potency means the concentration at half of the fitted maximal effect; % of control where 0% means no effect; nearly all actives have a fitted effect of over 70% in size
# * = called active by the depositor; ? = inconclusive; . = no result given. Sampled rows, rich in hits. Any-hit rate of the full collection: about 2.4%. Unless noted, the call rests on the fitted dose curve; in most records, active means well fitted activation curve with a large enough effect; inconclusive means small, poorly fitted or top-dose-only effect; inactive means flat fitted curve, though single readings scatter.
SMILES,D2 antag,D2 PAM-1,D2 PAM-2,D2 ag-1,D2 ag-2,D3 ag,D2 ag-3
COc1ccc(NC(=O)C2(C)Cc3c(-c4cccc(C(F)(F)F)c4)ccnc3O2)cn1 (stereo not drawn),.,.,-12,-1,.,.,.
Cn1c(CN2CCN(c3ccc(Cl)cc3)CC2)nc2ccccc21,3,-6,-21,-2,0,.,.
CCCN1C(=O)/C(=C\C=C2\N(CC)c3ccccc3C2(C)C)SC1=S,1,-9,-8,-1,22,.,.
COc1cccc(NC(=O)CN(C)C(=O)c2ccc3c(c2)C(=O)N(CCC(C)C)C3=O)c1,-14,8,-1,2,0,7%,3%
N#CC1(NC(=O)CSc2nnc(C3CC3)n2C2CC2)CCCCC1,-13,-7,-2,1,0,.,.
COc1cc(Cl)c(S(=O)(=O)N2CCN(c3c(C)cccc3C)CC2)cc1Cl,.,-6,.,.,0,.,.
CC1CCN(S(=O)(=O)c2ccc3c(c2)N(CC(=O)NC(C)(C)C)C(=O)CS3)CC1,.,3,.,.,-1,.,.
COc1ccc(/C=N/NC(=O)c2nnn(-c3nonc3N)c2CN(C)C2CCCCC2)cc1,-3,-18,-27,-1,56*,0%,-4%
O=C(c1nc2ccccn2c1CNCCCn1ncc2ccccc21)N1CCOCC1,-6,-8,-7,-2,0,.,.
CC(C)Cn1c(N)c(C(=O)COC(=O)c2c(O)c(Cl)cc(Cl)c2Cl)c(=O)n(C)c1=O,-2,1,-4,-3,-1,.,.
O=C(NCCN1CCN(c2ccccc2)CC1)C1CCN(S(=O)(=O)c2cccc3nsnc23)CC1,55*,.,-1,?,28,?,22%
COc1cccc(-c2ncc3ccccc3c2CO)c1,0,-9,-15,-1,0,2%,-3%
COc1ccccc1NC(=O)c1ccc(NC(=O)CN2CCN(C(=O)c3ccco3)CC2)cc1,41*,-7,19,11,51*,?,20%
CC1(C)Cc2c(c(N3CCCC3)nc3sc4c(N5CCNCC5)ncnc4c23)CO1,-7,7,-10,-5,0,.,.
CC(COc1ccccc1)N(CCCl)Cc1ccccc1 (stereo not drawn),61*,-28,-16,4,90*,-8%,18%
CC(CCN1CCOCC1)c1ccccc1 (stereo not drawn),1,1,-2,-2,0,.,.
COc1cccc(-c2nc(NCC3CCCO3)c3ccccc3n2)c1O (stereo not drawn),4,15,10,-2,1,.,.
COc1cccc(C2=CC(=O)C[C@H](c3ccc(F)cc3)C2)c1,3,12,-9,-3,-1,-10%,-3%
COc1ccccc1NC(=O)CN1CCN(c2ccccc2)CC1,39*,-29,-6,5,49*,-3%,9%
COc1ccc(S(=O)(=O)c2c(Nc3cccc(C)c3C)sc(C(=O)c3ccccc3)c2N)cc1,.,4,.,.,.,.,.
CCN(CCN(C)C)C(=O)C1CCN(S(=O)(=O)c2c(C)noc2/C=C/c2ccccc2F)CC1,-8,-13,-3,-3,1,.,.
CCCn1c(C2CCCN2c2nc(-c3cccc(Br)c3)cs2)nc2cc(Cl)c(Cl)cc21 (stereo not drawn),5,-10,-15,-4,40*,1%,5%
Clc1cccc(Cl)c1CN1CCN(c2ncccn2)CC1,46*,-17,2,?,55*,11%,?
COC(=O)[C@H](Cc1ccccc1)NS(=O)(=O)N[C@@H](Cc1ccccc1)C(=O)OC,-8,-9,-4,-2,5,-6%,-1%
Cc1c(C(=O)NCCC2=CCCCC2)oc2ccc(S(=O)(=O)N3CCOCC3)cc12,5,-3,19,-1,0,.,.
COc1ccc(CNC(=O)C2CCN(c3nc4ccccc4[nH]3)CC2)cc1OC,.,17,.,.,.,.,.
Cc1cccc(N2C(=O)c3cccc4c(N(C)CCO)ccc(c34)C2=O)c1,7,1,-7,-10,0,-5%,3%
